Shown are actives, neighbours in structure and some others; about 3.2% of the full set was active somewhere.
Sm TGR block: qHTS Assay for the Inhibitors of Schistosoma Mansoni Peroxiredoxins | 3% of 360,000 active | purified TGR, DTNB reduction, TNB absorbance 405 nm | Potency, µM (highest dose often 114 µM), most hits filed as inhibitors; note: nearly all actives have a fitted effect of over 60% in size
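First, TGR (20 nM dispensed) and NADPH were mixed with compound. Second, a 15 min room-temperature incubation followed. Third, further NADPH and then DTNB were added to start the reaction. Finally, TNB absorbance was monitored kinetically.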
AmpC inh detg: qHTS Inhibitors of AmpC Beta-Lactamase (assay with detergent). AmpC hydrolysis of nitrocefin, absorbance 480 nm, 0.01% Triton. 0.041% of 370,000 active. P00811. AID 485294, 2010. Potency, µM (highest dose often 114 µM), actives largely listed as inhibitors; note: nearly all actives have a fitted effect of over 25% in size
Target sequence (P00811 whole entry, looked up): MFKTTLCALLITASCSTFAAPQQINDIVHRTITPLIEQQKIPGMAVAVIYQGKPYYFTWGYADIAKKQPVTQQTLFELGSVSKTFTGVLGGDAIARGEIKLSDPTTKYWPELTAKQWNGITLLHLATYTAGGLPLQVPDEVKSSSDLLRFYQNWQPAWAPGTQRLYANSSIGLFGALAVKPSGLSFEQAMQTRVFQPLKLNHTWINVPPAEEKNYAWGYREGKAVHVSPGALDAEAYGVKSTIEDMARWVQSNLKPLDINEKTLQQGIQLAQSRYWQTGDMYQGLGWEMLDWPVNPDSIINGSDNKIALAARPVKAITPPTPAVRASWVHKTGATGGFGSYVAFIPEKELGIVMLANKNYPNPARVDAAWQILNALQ
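AmpC (5.3 nM in the dispensed reagent) in 20 mM phosphate pH 7.0 with 0.01% (detergent screen) or 0.0001% Triton X-100 was preincubated with compounds for 15 min at room temperature. Nitrocefin was then added from an 800 uM solution, and hydrolysis was followed at 480 nm.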
AMA1 RON2 block: qHTS for Inhibitors of AMA1-RON; Towards Development of Antimalarial Drug Lead: Primary Screen; Potency, µM (series often up to 58.2 µM), usual class: inhibitors; 0.2% of 360,000 active; AlphaScreen AMA1-biotinylated RON2 peptide binding; note: nearly all actives have a fitted effect of over 45% in size
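AMA1 (3D7) with his tag at 25 nM final met compounds first, then biotinylated RON2 peptide at 25 nM; detection used donor plus acceptor beads, 10 µg/mL apiece, read by AlphaScreen after 30 min at room temperature.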
RE007 growth inh: qHTS Assay for Inhibitors of the HIV-1 protein Vpr; 0.21% of 360,000 active; Potency, µM (top dose mostly 92.2 µM), most hits filed as inhibitors; S. pombe RE007 Vpr strain, BacTiter-Glo ATP luminescence, 24 h; AID 651644, 2012; active = well fitted falling curve with a large enough effect; inconclusive = small, poorly fitted or top-dose-only effect; inactive = no such curve, though single readings can be large or run the other way; note: nearly all actives have a fitted effect of over 50% in size
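Fission yeast strain RE007, carrying one chromosomally integrated HIV-1 vpr copy, was seeded at OD 0.01 in PMG+AL medium with 23 nL pinned compound. After 24 h at 30 °C and 99% humidity, viability was read by BacTiter-Glo luminescence.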
AmpC no deterg: qHTS Inhibitors of AmpC Beta-Lactamase (assay without detergent); Potency, µM (highest dose often 57.1 µM), actives largely listed as inhibitors; P00811; 0.52% of 330,000 active; AmpC nitrocefin hydrolysis, absorbance 480 nm, 0.0001% Triton; AID 485341, 2010; note: nearly all actives have a fitted effect of over 20% in size
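20 mM phosphate pH 7.0 + 0.01% (detergent screen) or 0.0001% Triton X-100; 5.3 nM AmpC reagent; cpd preinc 15 min RT; nitrocefin (800 uM stock) to start; A480 q20 s × 4 min; Activity was normalised to no-enzyme and no-compound control wells.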
Numbers stand for hits; – = inactive; ? = inconclusive; · = no result shown; [ ] = another dose, or the depositor's remark. Unless noted, calls come from the whole dose curve; as a rule, active = well fitted curve in the direction sought with a large enough effect; inconclusive = small, poorly fitted or top-dose-only effect, or another doubt; inactive = no such curve, though single readings can be large; an effect the other way counts as inactive or inconclusive.

SMILES | Sm TGR block | AmpC inh detg | AMA1 RON2 block | RE007 growth inh | AmpC no deterg
Cc1ccc(NC(=S)NCc2ccccc2)cc1C | · | · | – | – | ·
CCCCNC(=O)c1ccc2c(c1)N(CC)C(=O)c1ccccc1S2(=O)=O | – | ? | – | – | 45µM
Cc1cc(C)c(/C=C/c2onc(C)c2S(=O)(=O)N2CCC(C(=O)N3CCN(c4ccc(Cl)cc4)CC3)CC2)c(C)c1 | – | – | · | · | ·
O=C(CSc1nc2ccccc2c(=O)n1Cc1ccccc1)NCc1ccco1 | – | – | – | – | –
O=C1CSC(=S)N1/N=C/c1c(F)cccc1F | 8.91µM | – | – | – | –
CC(O)c1nc2ccccc2n1CCCc1ccccc1 (stereo not given) | – | – | – | – | –
Cc1cc(C)nc(SC2CC(=O)N(c3ccc(C)c(C)c3)C2=O)n1 (stereo not given) | – | – | – | – | –
Cc1nc(N)sc1C(=O)N1N=N1 | 2.51µM | – | – | – | –
CCc1cc(=O)oc2cc(C)c(CN3CCCCC3)c(O)c12 | – | ? | – | – | –
Cc1ccc(-n2nnnc2C(Cl)(Cl)c2nnnn2-c2ccc(C)cc2)cc1 | 18µM | – | – | – | –
N#CCC(=O)Nc1ccc(C(=O)OCC(=O)N=c2sccn2Cc2ccccc2Cl)cc1 | – | – | – | – | 10µM
Cc1ccc(CSc2nc3ccc(NC(=O)CC(C)C)cc3s2)cc1 | – | – | · | · | ·
Cc1ccc(CNC(=O)CSc2nnc(C)c3c(C)n(-c4ccccc4)nc23)cc1 | – | – | · | · | ·
CCCCn1c(O)c(C(CC)=NCCN2CCOCC2)c(=O)[nH]c1=O | 18µM | – | – | – | –
C=C(CC)C(=O)c1ccc(OCC(=O)O)c(Cl)c1Cl | 35µM | – | – | – | –
O=C(Nc1ncc2c(n1)CC(c1ccco1)CC2=O)c1ccco1 (stereo not given) | 20µM | – | – | – | –
O=C(C[C@@H]1CC[C@@H](NC(=O)Nc2cccc(F)c2)[C@@H](CO)O1)NCC1CCCCC1 | · | · | – | – | ·
COc1ccc(-c2c(C)nn3c(N)c(-c4ccccc4)cnc23)cc1OC | 40µM | – | – | – | –
COc1ccc(N2CCN(C(=O)c3cccnc3SCc3cccc(Br)c3)CC2)cc1 | – | – | 32µM | – | –
CCc1ccccc1NC(=O)Cn1nnc(C(=O)Nc2ccc(OC)c(OC)c2)c1N | – | – | · | · | ·
O=C(Nc1cccc(C(F)(F)F)c1)c1cc(-c2ccc3c(c2)OCCO3)on1 | – | – | · | · | ·
CCOC(=O)c1ccc(NC(=O)Cn2cc(C(=O)c3ccc(Cl)cc3)c(=O)c3ccc(C)nc32)cc1 | – | – | · | · | ·
O=C1CC(=O)N(Cc2ccco2)C(=S)N1 | 1.78µM | ? | – | – | –
CC1CCCCC1NC(=O)Cn1ncc2ccccc21 (stereo not given) | – | ? | – | – | 3.16µM
O=C(CCNS(=O)(=O)c1cccc2nonc12)Nc1ccc(F)cc1 | – | – | · | · | ·
SMILES | Sm TGR block | AmpC inh detg | AMA1 RON2 block | RE007 growth inh | AmpC no deterg
CC1=NN(c2ccc(Br)cc2)C(=O)/C1=C/c1ccc(-c2ccccc2C(=O)O)o1 | – | – | – | – | –
COc1cccc(CN(C)Cc2c(O)ccc3ccccc23)c1 | 2.5µM | ? | – | – | –
Cc1cc(NC(=O)CCc2ccc(-c3ccccc3)o2)no1 | – | – | – | – | –
O=C(Nc1cccc(NC(=O)c2ccco2)c1)c1ccc2c(c1)OCO2 | – | – | – | – | 11µM
COc1ccccc1-n1ncc2c(=O)[nH]c(SCC(=O)Nc3ccc(Cl)cc3)nc21 | – | – | · | · | ·
Cc1ccc(NC(=O)CSc2ncc3c(n2)-c2ccccc2N(Cc2cccc(F)c2)S3(=O)=O)cc1F | – | – | · | · | ·
COc1cc(NS(=O)(=O)c2ccc(NC(=S)NC(=O)/C=C/c3ccco3)cc2)ncn1 | 40µM | – | ? | – | –
Nc1c(Cl)cnn(-c2ccccc2)c1=O | · | · | – | – | ·
CCc1ccc(C(=O)Cn2ncc(Cl)c(Cl)c2=O)cc1 | ? | ? | – | – | –
CCN(CC)CCOC(=O)c1ccc(NC(=O)c2nn(-c3ccc(C)cc3)c(=O)c3c2c2ccccc2n3C)cc1 | – | – | · | · | ·
CCc1ccc(NC(=O)c2ccc3c(O)c(S(=O)(=O)c4ccccc4)c(=O)[nH]c3c2)cc1 | – | – | · | · | ·
COc1cccc(CNc2ccccn2)c1O | 28µM | ? | – | – | –
Cc1ccc(C(=O)Nc2cccc(OCc3cc(=O)n4c5c(sc4n3)CCCC5)c2)cc1 | – | – | · | · | ·
CCOc1ccc(N2CC(NC(=O)c3cc4ccccc4o3)CC2=O)cc1 (stereo not given) | – | – | · | · | ·
Cc1c(C(c2ccc(O)cc2)c2c(O)c3ccccc3oc2=O)c(=O)n(-c2ccccc2)n1C (stereo not given) | 14µM | – | – | – | ?
Cc1cc(SCC(=O)c2ccc3c(c2)OCO3)nc2ccccc12 | – | – | – | – | –
Cn1c(=O)[nH]c(NC2CCCCC2)c([N+](=O)[O-])c1=O | – | – | – | – | –
CC1CC=C2C(C#N)=C(N)C(C#N)(C#N)C(c3cccs3)C2C1 (stereo not given) | 50µM | – | – | – | –
COc1ccc(CCN(C)CCc2ccc(OC)c(OC)c2)cc1OC | · | · | – | –[18.4 µM] | ·
CC1=C/C(=N\Nc2ccccc2[N+](=O)[O-])CC(C)(C)C1 | – | – | 3.5µM | – | –
CN1CCN(C(=S)c2ccc(-c3cccc(Cl)c3Cl)o2)CC1 | – | ? | 14µM | – | –
COc1ccccc1-c1nc2c(c(SCC(=O)Nc3ccccc3F)n1)Cc1c(CO)cnc(C)c1O2 | – | – | · | · | ·
Cc1cc2nc(-c3ccc(SCC(=O)N4CCN(C(=O)c5ccco5)CC4)nc3)[nH]c2cc1C | 10µM | – | – | – | –
N#Cc1c(N2CCOCC2)nc(-c2ccco2)c2c1CCCC2 | 2.8µM | – | – | – | –
O=c1c(Cl)c(Cl)cnn1-c1ccccc1 | 40µM | – | – | – | –
COC(=O)N1C(=O)[C@@](c2ccccc2)(C2CCCC2)N1C(=O)OC | ? | ? | – | – | –
O=C(c1ccc(S(=O)(=O)Cc2ccccc2Cl)c([N+](=O)[O-])c1)N1CCOCC1 | 11µM | ? | – | – | –
CC(=O)Oc1ccc(OC(C)=O)c(SCCCCCN2CCOCC2)c1 | 50µM | – | – | – | –

Screens: PubChem BioAssay, National Center for Advancing Translational Sciences (NCATS)
